This passage reports growth results from PubChem BioAssay (NCI).

This is part of a sample that, as a whole, favours compounds with a hit. Of some 83,000 tested, about 20% had one in any assay.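 48-hour exposure, single concentration, 96-well plates; percent growth endpoint where 0 means no net growth. Active: below 10.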 A number with no mark means an inactive call. Active and inactive are the calls of the source.

Common to all, as to experiment: NCI-60 one-dose screen, 48 h (100 = growth as untreated, 0 = no growth, -100 = all killed)
Settings in all cases: 10 µM unless noted

For assay [1], the system named is HCT-15 colon.
For assay [2], the system named is HT29 colon.
The subject of assay [3] is SNB-75 CNS.
Assay [4] has as its system SNB-19 CNS.
Assay [5] deals with U251 CNS.
Assay [6] concerns PC-3 prostate.
Assay [7] has as its system SK-MEL-5 melanoma.
The subject of assay [8] is UACC-62 melanoma.
Assay [9] relates to LOX IMVI melanoma.
Assay [10] concerns SK-MEL-28 melanoma.
The test system of assay [11] is SK-MEL-2 melanoma.
Assay [12] deals with EKVX NSCLC.
For assay [13], the system named is SN12C renal.
Assay [14] deals with UO-31 renal.
In assay [15] the test system is TK-10 renal.
For assay [16], the system named is ACHN renal.
Assay [17] has as its system CAKI-1 renal.
The test system of assay [18] is A498 renal.
For assay [19], the system named is CCRF-CEM leukemia.
Assay [20] has as its system MOLT-4 leukemia.

`COc1ccc(C(=O)C2C(C#N)C(C#N)C3C=Cc4ccccc4N32)cc1` (stereo not drawn): the growth in assay [1] was 16.9%; in assay [2] it was 8.8% (active); in assay [3], -21.3% (active); in [4] it was 32.7%; in assay [5], 34.6%; in [6] it was 29.2%. The growth was 15.2% in assay [7]; 57.6% in assay [8]; 43.5% in [9]; 57.6% in assay [10]; 44.5% in [11]; 56.7% in assay [12]. Moreover, the growth was 32.7% in [13]; 42% in assay [14]; 91.9% in assay [15]; 44% in assay [16]; 27.4% in assay [17]; -9.53% (active) in assay [18]. Moreover, the growth in assay [19] was 16.2%; in assay [20], 37.5%.

As for `COc1cc2c3c(c4c5ccccc5[nH]c4c2c(OC)c1OC)C(=O)N(CCN1CCOCC1)C3=O`, the growth is 50% in [1]; 34.2% in [2]; 86.4% in assay [3]; 51.9% in assay [4]; 51.8% in assay [5]; 48.4% in assay [6]. Further, the growth in assay [7] is 54.7%; in assay [8], 43.3%; in assay [9], 45%; in assay [10] it was 99.2%; in [11], 73.9%; in assay [12], 91.2%. Also, the growth is 47.8% in assay [13]; 52.4% in assay [14]; 76.2% in [15]; 35.2% in assay [16]; 40.9% in assay [17]; 54.1% in assay [18]. Also, the growth in [19] is 23.1%; in assay [20], 6.55% (active).

For `O=C(CCN1CCCC1)c1ccc([N+](=O)[O-])cc1`, the growth is 100% in assay [1]; 101% in assay [2]; 84% in assay [3]; 116% in [4]; 98.4% in [5]; 99.8% in [6]. For the same compound, the growth is 101% in assay [7]; 105% in assay [8]; 102% in assay [9]; 104% in assay [10]; 111% in assay [11]; 97.5% in assay [12]. For the same compound, the growth in assay [13] is 106%; in [14], 87.3%; in [15], 101%; in assay [16], 106%; in assay [17], 97.3%; in [18], 92.9%. In addition, the growth in [19] is 103%; in [20] it was 113%.

For `OC(c1ccc(F)c(C(F)(F)F)c1)c1cnccc1NC1CCCCC1` (stereo not drawn), the growth in [1] is 64.7%; in assay [2], 14.3%; in [3] it was 68.7%; in [4] it was 82.9%; in [5], 63.5%; in assay [6] it was 58.7%. Also, the growth is 49.4% in [7]; 71.2% in assay [8]; 69.7% in assay [9]; 84.8% in assay [10]; 89.6% in assay [11]; 69.3% in assay [12]. For the same compound, the growth is 65.3% in [13]; 49.6% in [14]; 71.1% in [15]; 81.9% in assay [16]; 64.3% in assay [17]; 59.6% in assay [18]. Moreover, the growth was 57.2% in assay [19] and 56% in [20].

For `O=C1Nc2ccccc2/C1=C\c1c(-c2ccc(F)cc2)nc2ccccn12`, the growth was 58.2% in assay [1]; 58.7% in assay [2]; 71.3% in [3]; 77.7% in assay [4]; 93.3% in assay [5]; 62.5% in [6]. For the same compound, the growth is 58% in [7]; 65.1% in assay [8]; 68.3% in [9]; 87.2% in [10]; 75.5% in assay [11]; 45.6% in assay [12]. For the same compound, the growth was 82.5% in [13]; 41% in [14]; 109% in assay [15]; 54.9% in assay [16]; 44.3% in [17]; 70.8% in assay [18]. For the same compound, the figures for the growth in [19] and in [20] were 67.9% and 57%, respectively.

For `OCc1cnc2ccccc2c1NC1CCCCCC1`, the growth was 98.4% in [1]; 92.1% in [2]; 91.4% in [3]; 94.4% in assay [4]; 92.6% in assay [5]; 82.2% in assay [6]. The growth in assay [7] is 59.7%; in assay [8], 81.7%; in assay [9] it was 89.2%; in assay [10], 102%; in [11] it was 100%; in [12], 78.7%. Also, the growth in [13] is 93.8%; in assay [14], 67.1%; in assay [15], 96.2%; in assay [16] it was 92.3%; in [17], 73.1%; in assay [18], 79.4%. Further, the growth was 85.1% in assay [19] and 91.5% in assay [20].

Take `Oc1ccc(OCCOc2ccc(O)cc2)cc1`: the growth in assay [1] is 38.4%; in [2], 86.9%; in assay [3], 73.8%; in [4] it was 79.2%; in assay [5] it was 49.5%; in assay [6], 55.7%. Also, the growth in assay [7] was 26.8%; in assay [8] it was 22.5%; in [9], 36.4%; in assay [10], 102%; in assay [11], 81.8%; in [12] it was 75.4%. Moreover, the growth in assay [13] is 59.6%; in assay [14] it was 4.76% (active); in assay [15] it was 87.9%; in assay [16], 6.65% (active); in assay [17] it was 11.4%; in [18], 100%. In addition, the growth in assay [19] was 58.8%; in [20] it was 60.8%.

In the case of `O=C(/C(=C\c1ccc([N+](=O)[O-])cc1)S(=O)Cc1ccc(F)cc1)c1ccc(F)cc1` (stereo not drawn), the growth in assay [1] was 2.57% (active); in [2], -55% (active); in assay [3], 72.1%; in assay [4], 41%; in assay [5], 10.3%; in assay [6], 7.46% (active). In addition, the growth in assay [7] was 76.7%; in [8] it was -22.4% (active); in assay [9], -52.1% (active); in [10], 23.2%; in assay [11] it was 78%; in assay [12], 84.2%. Further, the growth was -43.7% (active) in assay [13]; -39% (active) in [14]; 25.8% in assay [15]; -7.56% (active) in assay [16]; 44.3% in assay [17]; 82.2% in [18]. Also, the growth was 0.265% (active) in assay [19] and 5.93% (active) in assay [20].

With `CN1[C@@H]2CC[C@H]1/C(=C\c1ccccc1)C(=O)/C2=C/c1ccccc1`, the growth in assay [1] is 27.9%; in assay [2], 10.9%; in [3] it was 26.4%; in assay [4], 47.1%; in assay [5], 16.6%; in assay [6], 36.8%. Moreover, the growth in assay [7] was 43.9%; in assay [8] it was 26.6%; in assay [9] it was 19.7%; in assay [10] it was 70.9%; in [11], 60.7%; in assay [12] it was 69.4%. The growth is 36.8% in assay [13]; 55.4% in assay [14]; 74.9% in assay [15]; 42% in assay [16]; 41.3% in assay [17]; 71.7% in assay [18]. For the same compound, the growth in assay [19] is 16.1%; in assay [20] it was 14.9%.

`Cn1c(-c2c(N)n(CCCN3CCOCC3)c3nc(C#N)c(C#N)nc23)nc2ccccc21`: the growth in assay [1] was 67.1%; in assay [2] it was 68%; in [3], 38.4%; in assay [4], 76.1%; in assay [5] it was 67.8%; in assay [6], 35.5%. Moreover, the growth in assay [7] is 92.9%; in assay [8], 77.2%; in assay [9] it was 67.7%; in [10], 59.1%; in [11], 109%; in assay [12] it was 66.3%. For the same compound, the growth in assay [13] was 40.5%; in assay [14], 12.4%; in assay [15] it was 46.8%; in assay [16], -79.1% (active); in [17], 57.6%; in assay [18] it was 90.6%. Besides, the growth in assay [20] is 31.5%.

With `CCCN1[C@@H]2CC[C@H]1/C(=C\c1ccc(OC)c(OC)c1)C(=O)/C2=C/c1ccc(OC)c(OC)c1`, the growth in [1] is 41.6%; in assay [2], 30%; in assay [3] it was 61.1%; in assay [4], 56.7%; in [5], 40.7%; in assay [6], 44.3%. In addition, the growth in assay [7] was 18.1%; in [8], 32%; in assay [9], 32.5%; in [10] it was 73.2%; in [11], 53.6%; in [12], 37.7%. For the same compound, the growth in assay [13] is 49.9%; in assay [14] it was 33.6%; in [15], 67.2%; in assay [16], 47.3%; in assay [17] it was 45.9%; in assay [18], 23.6%. In addition, the growth in [19] was 30.6%; in [20], 29.5%.

In the case of `COc1cc(/C=C/C(=O)c2nc3cc(F)ccc3nc2C)cc(OC)c1OC`, the growth in assay [1] is 48.1%; in [2] it was 68.5%; in assay [3] it was 89.9%; in assay [4] it was 77.9%; in assay [5], 36.7%; in [6], 68.1%. Moreover, the growth was 81% in [7]; 62.2% in [8]; 20.8% in [9]; 61.3% in [10]; 64.6% in assay [11]; 201% in [12]. In addition, the growth in assay [13] was 66.1%; in assay [14], 61.1%; in assay [15] it was 103%; in assay [16] it was 87.3%; in assay [17], 106%; in assay [18], 98%. In addition, the growth in assay [19] was -4.9% (active); in [20], -18.6% (active).

As to `N=C1C(c2nc3ccccc3s2)=C(O)CN1c1cc(Cl)cc(Cl)c1`, the growth is 38.6% in assay [1]; 82.6% in [2]; 128% in assay [3]; 95.2% in [4]; 64.7% in assay [5]; 26.1% in assay [6]. Also, the growth in assay [7] was 88.9%; in [8], 78.1%; in [9], 67%; in assay [10], 120%; in assay [11], 105%; in assay [12], 82.4%. Besides, the growth in [13] was 86.2%; in assay [14] it was 60.2%; in assay [15], 115%; in assay [16], 73.4%; in assay [17] it was 78%; in assay [18] it was 98.5%. Besides, in assay [20], the growth was 29.4%.

In the case of `O=C1c2ccccc2C(=O)c2c([N+](=O)[O-])ccc(Cl)c21`, the growth in assay [1] is 75.9%; in assay [2], 39.4%; in assay [3], 96.4%; in assay [4], 99.1%; in assay [5], 65.6%; in assay [6] it was 82.4%. Moreover, the growth in assay [7] is 97.9%; in assay [8], 96.5%; in assay [9], 55.4%; in assay [10], 106%; in assay [11] it was 107%; in [12], 113%. Besides, the growth in [13] is 97.5%; in [14], 76.6%; in [15] it was 87.6%; in [16], 85.5%; in assay [17] it was 39.4%; in assay [18], 105%. Besides, the growth is 63.2% in assay [19] and 86.2% in assay [20].

Take `C=CCn1c(-c2ccc(-c3nc4ccc(C)cc4[nH]3)cc2)n[nH]c1=S`: the growth in assay [1] was 99.2%; in assay [2], 105%; in assay [3] it was 104%; in assay [4] it was 102%; in assay [5] it was 101%; in assay [6] it was 101%. Further, the growth is 89.5% in [7]; 95.8% in [8]; 98.3% in assay [9]; 100% in [10]; 112% in [11]; 94.5% in assay [12]. In addition, the growth was 96.4% in assay [13]; 89.7% in assay [14]; 133% in assay [15]; 99.6% in [16]; 93.6% in assay [17]; 94.5% in assay [18]. In addition, the growth in [19] was 87.3%; in [20], 96.9%.
